Experimental data: PubChem BioAssay AID652117 (Broad Institute, 2013)
Entries with a potency or affinity are not part of this list. Activity calls are given as the source filed them.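 How the source made its calls: active means compounds whose fitted half-maximal cell-killing dose is no more than twice the top tested dose; inconclusive means flat moderate loss of cell viability, or an unreliable curve fit; inactive means the rest.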

assay: loss of viability in HeLa cells – cell-based, ATP luminescence, dry powder, cytotoxicity control, dose response (AID 652117); details: CellTiter-Glo ATP luminescence, 48 h; series mostly up to 26 µM; activity change, negative = cytotoxicity: at the top concentration

SMILES | activity change, negative = cytotoxicity
C=CCOc1ccc(CN2CCC(CCOc3ccccc3)(C(=O)N3CCCC3)CC2)cc1Cl | -15.1% (inactive)
CCOC(=O)C1(CCOc2ccccc2)CCN(Cc2ccc3[nH]c(=O)oc3c2)CC1 | -10.9% (inactive)
C/C1=C\[C@@H](O)C(C)(C)CCCC2(C)OC2C[C@@H]1OC(=O)c1ccc(O)cc1 (stereo not given in full) | -15.2% (inactive)
C/C1=C\C[C@H](OC(=O)c2ccc(O)cc2)/C(C)=C/[C@@H](O)C(C)(C)CCC1 | -11.7% (inactive)
CCOC(=O)C1(CCOC)CCCN(Cc2ccc(Cl)cc2)C1 (stereo not given) | 5.63% (inactive)
CCN(C)C(=O)C1(CCOc2ccccc2)CCN(Cc2ccc(O)c(Cl)c2)CC1 | -3.57% (inactive)
CCOC(=O)C1(Cc2ccccc2)CCN(Cc2ccc(O)c(Cl)c2)CC1 | -11.8% (inactive)
O=C(NC1CCCC1)C1(CCOc2ccccc2)CCN(Cc2ccc(O)c(Cl)c2)CC1 | 1.32% (inactive)
O=C(N1CCCC1)C1(CCOc2ccccc2)CCN(Cc2ccc(O)c(Cl)c2)CC1 | -4.71% (inactive)
C=CCOc1ccc(CN2CCC(CCOc3ccccc3)(C(=O)NC3CCCC3)CC2)cc1Cl | -5.23% (inactive)
O=C(Nc1ccccc1)C1(CCOc2ccccc2)CCN(Cc2ccc(O)c(Cl)c2)CC1 | -2.8% (inactive)
CCNC(=O)C1(CCOc2ccccc2)CCN(Cc2ccc(O)c(Cl)c2)CC1 | 6.23% (inactive)
CCOC(=O)C1CCN(C(=O)OC(C)(C)C)CC1 | 1.94% (inactive)
CCOC(=O)C1(CCOc2ccccc2)CCN(C(=O)OC(C)(C)C)CC1 | -0.744% (inactive)
CCOC(=O)C1(CCOc2ccccc2)CCN(Cc2ccc(OC)c(Cl)c2)CC1 | -13.4% (inactive)
C=CCOc1ccc(CN2CCC(CCOc3ccccc3)(C(=O)NCC)CC2)cc1Cl | 0.968% (inactive)
CCOC(=O)C1(CCOc2ccccc2)CCN(C(=O)c2ccc(O)c(Cl)c2)CC1 | -7.6% (inactive)
CCOC(=O)C1(Cc2cccc(OC)c2)CCN(Cc2ccc(O)c(Cl)c2)CC1 | -11.2% (inactive)
CCOC(=O)C1(CCOc2ccccc2)CCN(Cc2ccc(OC)cc2)CC1 | -18.1% (inactive)
C=CCOc1ccc(CN2CCC(CCOc3ccccc3)(C(=O)O)CC2)cc1Cl | -6.92% (inactive)
C=CCOc1ccc(CN2CCC(CCOc3ccccc3)(C(=O)N(C)CC)CC2)cc1Cl | -4.76% (inactive)
C=CCOc1ccc(CN2CCC(CCOc3ccccc3)(C(=O)OCC)CC2)cc1Cl | -16.3% (inactive)
CCOC(=O)C1(CCOC)CCN(Cc2ccc(O)c(Cl)c2)CC1 | -6.28% (inactive)
CCOC(=O)C1(CCOc2ccccc2)CCN(Cc2ccc(O)cc2)CC1 | -15.3% (inactive)
CCOC(=O)C1(CCOc2ccccc2)CCN(Cc2ccc(O)c(Cl)c2)CC1 | -10.2% (inactive)
